In the supplement of paper PMC11732987, “Enantioselective OTUD7B fragment discovery through chemoproteomics screening and high-throughput optimisation” (Communications Chemistry, 2025):

Experiments:
Experiment in all cases: log2 ratio of Biotin-Ahx-Ub-VS probe labelling (fragment/DMSO); higher = less target engagement (more negative = stronger competition), active = hit call of the paper (q ≤ 0.05, log2 ratio ≤ -1)
Conditions in all cases: compound concentration: 200 uM; treatment time: 3 h
[1] = target: T1, USP42 (UniProt Q9H9J4)
T1 sequence (whole entry): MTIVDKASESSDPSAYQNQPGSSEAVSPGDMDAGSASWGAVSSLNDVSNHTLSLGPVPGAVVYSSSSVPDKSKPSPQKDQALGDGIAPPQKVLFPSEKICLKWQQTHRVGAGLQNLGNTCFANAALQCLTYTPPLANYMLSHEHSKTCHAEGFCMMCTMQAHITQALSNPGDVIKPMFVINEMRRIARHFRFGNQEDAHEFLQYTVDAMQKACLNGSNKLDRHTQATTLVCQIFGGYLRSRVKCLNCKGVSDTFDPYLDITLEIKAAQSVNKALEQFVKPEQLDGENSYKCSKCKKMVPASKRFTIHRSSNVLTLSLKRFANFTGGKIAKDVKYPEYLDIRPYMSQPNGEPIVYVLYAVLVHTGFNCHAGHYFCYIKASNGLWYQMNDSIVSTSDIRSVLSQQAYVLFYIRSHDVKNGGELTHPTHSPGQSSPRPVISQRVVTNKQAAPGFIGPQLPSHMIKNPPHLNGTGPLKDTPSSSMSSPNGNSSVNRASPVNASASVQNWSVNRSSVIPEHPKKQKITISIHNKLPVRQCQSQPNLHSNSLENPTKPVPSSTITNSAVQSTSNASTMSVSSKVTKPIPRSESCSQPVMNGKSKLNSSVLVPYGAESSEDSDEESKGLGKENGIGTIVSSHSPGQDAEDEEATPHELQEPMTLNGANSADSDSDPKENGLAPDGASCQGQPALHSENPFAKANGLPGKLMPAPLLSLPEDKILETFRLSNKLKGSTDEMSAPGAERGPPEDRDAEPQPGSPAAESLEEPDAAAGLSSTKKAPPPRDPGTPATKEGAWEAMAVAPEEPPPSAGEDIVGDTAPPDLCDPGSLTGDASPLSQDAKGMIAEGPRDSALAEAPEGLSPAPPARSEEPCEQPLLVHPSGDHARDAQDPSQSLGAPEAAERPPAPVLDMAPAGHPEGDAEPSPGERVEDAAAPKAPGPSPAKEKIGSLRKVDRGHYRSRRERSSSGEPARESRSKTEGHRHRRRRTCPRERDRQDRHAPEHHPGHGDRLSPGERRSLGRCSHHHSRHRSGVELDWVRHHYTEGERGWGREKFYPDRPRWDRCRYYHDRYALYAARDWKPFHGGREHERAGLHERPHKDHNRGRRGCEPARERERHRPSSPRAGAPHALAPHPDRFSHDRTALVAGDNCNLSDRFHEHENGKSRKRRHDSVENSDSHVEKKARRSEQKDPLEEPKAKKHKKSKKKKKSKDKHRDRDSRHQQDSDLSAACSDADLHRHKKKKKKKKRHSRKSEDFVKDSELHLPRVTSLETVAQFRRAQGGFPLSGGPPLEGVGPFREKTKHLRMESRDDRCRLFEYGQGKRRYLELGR
Outline: (§1)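 HEK293T lysate (495 µg per sample, in Tris/CHAPS/IGEPAL buffer with protease inhibitors) was exposed in triplicate for 3 h to fragment at 200 µM or to vehicle, then to Biotin-Ahx-Ub-VS at 0.5 µM final for 1 h. Labelled DUBs were enriched on NeutrAvidin, digested with LysC and trypsin, and analysed by diaPASEF LC-MS/MS. Spectronaut label-free quantities were normalised to the global median, and values are average log2 ratios of fragment over vehicle from an unpaired t-test. Only proteins with ≥2 unique peptides were used.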

[2] = target: USP46 (UniProt P62068)
Sequence of USP46 (P62068 whole entry): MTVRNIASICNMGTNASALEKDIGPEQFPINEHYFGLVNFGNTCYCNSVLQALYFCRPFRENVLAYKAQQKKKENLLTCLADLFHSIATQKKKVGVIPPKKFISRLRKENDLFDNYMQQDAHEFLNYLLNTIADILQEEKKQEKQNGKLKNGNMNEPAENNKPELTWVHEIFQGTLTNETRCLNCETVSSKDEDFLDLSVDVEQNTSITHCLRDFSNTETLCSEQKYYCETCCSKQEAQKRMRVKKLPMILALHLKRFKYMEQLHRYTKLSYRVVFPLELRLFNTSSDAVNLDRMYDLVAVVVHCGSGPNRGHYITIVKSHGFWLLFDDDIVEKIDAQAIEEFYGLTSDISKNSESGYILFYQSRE
Outline: as §1

[3] = target: T2, USP47 (UniProt Q96K76)
T2 sequence (whole entry): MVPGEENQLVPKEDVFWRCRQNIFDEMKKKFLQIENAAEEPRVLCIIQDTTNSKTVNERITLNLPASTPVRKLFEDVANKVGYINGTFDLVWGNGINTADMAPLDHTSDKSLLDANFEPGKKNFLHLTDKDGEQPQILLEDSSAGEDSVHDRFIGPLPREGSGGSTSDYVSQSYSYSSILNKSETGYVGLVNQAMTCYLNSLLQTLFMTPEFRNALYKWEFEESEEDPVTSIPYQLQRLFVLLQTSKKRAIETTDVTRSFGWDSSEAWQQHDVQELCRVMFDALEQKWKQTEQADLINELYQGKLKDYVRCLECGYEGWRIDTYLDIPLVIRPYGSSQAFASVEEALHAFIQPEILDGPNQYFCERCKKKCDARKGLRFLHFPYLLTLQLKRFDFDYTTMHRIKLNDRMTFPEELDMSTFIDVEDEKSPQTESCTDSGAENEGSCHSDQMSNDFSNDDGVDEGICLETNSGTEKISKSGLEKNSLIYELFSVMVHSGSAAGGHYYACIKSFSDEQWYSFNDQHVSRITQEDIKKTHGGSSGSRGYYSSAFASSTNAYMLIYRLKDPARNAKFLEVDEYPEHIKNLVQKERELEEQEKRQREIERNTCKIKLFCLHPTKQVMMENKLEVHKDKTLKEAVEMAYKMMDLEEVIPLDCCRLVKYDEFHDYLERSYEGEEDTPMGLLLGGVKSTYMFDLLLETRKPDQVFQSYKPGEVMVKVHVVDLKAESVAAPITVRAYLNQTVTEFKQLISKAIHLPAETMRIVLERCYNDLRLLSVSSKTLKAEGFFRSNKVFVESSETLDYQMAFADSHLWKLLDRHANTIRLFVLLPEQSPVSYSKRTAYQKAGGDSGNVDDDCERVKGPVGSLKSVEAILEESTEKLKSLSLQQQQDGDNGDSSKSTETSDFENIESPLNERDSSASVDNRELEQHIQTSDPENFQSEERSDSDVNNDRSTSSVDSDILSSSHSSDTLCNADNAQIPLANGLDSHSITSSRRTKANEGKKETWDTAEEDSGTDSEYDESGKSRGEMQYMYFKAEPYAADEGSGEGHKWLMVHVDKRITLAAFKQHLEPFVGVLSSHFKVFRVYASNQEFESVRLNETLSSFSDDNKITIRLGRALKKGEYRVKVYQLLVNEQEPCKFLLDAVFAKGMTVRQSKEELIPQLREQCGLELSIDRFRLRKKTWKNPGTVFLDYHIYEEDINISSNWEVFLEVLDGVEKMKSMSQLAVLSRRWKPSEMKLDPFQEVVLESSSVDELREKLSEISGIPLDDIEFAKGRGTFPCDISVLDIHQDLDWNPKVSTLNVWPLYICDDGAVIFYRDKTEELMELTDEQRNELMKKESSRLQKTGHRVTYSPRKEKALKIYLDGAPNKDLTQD
Outline: as §1

[4] = target: T3, USP48 (UniProt Q86UV5)
T3 sequence (whole entry): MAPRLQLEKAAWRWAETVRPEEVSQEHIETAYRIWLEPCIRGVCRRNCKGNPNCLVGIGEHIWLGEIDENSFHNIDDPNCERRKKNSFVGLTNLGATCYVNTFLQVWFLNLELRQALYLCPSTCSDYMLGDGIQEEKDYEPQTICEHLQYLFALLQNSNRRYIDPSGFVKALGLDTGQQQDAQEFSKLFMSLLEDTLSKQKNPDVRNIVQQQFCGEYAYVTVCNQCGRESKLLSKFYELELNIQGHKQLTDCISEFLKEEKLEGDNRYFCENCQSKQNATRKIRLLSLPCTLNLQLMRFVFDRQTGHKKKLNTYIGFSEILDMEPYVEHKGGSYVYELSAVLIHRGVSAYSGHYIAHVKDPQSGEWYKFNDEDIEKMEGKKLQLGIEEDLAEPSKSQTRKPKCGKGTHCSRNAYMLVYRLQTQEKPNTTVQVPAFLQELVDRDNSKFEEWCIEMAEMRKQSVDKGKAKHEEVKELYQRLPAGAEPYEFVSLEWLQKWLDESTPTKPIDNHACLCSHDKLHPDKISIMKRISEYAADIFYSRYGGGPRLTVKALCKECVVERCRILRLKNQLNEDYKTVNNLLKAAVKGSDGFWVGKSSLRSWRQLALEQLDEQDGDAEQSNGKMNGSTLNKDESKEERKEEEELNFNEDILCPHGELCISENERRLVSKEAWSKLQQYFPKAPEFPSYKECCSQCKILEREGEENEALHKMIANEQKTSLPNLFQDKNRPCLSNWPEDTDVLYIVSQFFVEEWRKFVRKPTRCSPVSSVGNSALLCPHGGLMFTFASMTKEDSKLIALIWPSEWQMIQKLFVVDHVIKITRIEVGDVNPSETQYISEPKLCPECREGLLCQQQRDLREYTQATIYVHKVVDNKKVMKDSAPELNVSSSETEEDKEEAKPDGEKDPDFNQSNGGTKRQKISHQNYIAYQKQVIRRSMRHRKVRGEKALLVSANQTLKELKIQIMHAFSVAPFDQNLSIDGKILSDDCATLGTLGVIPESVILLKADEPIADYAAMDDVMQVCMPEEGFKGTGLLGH
Outline: as §1

[5] = target: T4, USP5 (UniProt P45974)
T4 sequence (whole entry): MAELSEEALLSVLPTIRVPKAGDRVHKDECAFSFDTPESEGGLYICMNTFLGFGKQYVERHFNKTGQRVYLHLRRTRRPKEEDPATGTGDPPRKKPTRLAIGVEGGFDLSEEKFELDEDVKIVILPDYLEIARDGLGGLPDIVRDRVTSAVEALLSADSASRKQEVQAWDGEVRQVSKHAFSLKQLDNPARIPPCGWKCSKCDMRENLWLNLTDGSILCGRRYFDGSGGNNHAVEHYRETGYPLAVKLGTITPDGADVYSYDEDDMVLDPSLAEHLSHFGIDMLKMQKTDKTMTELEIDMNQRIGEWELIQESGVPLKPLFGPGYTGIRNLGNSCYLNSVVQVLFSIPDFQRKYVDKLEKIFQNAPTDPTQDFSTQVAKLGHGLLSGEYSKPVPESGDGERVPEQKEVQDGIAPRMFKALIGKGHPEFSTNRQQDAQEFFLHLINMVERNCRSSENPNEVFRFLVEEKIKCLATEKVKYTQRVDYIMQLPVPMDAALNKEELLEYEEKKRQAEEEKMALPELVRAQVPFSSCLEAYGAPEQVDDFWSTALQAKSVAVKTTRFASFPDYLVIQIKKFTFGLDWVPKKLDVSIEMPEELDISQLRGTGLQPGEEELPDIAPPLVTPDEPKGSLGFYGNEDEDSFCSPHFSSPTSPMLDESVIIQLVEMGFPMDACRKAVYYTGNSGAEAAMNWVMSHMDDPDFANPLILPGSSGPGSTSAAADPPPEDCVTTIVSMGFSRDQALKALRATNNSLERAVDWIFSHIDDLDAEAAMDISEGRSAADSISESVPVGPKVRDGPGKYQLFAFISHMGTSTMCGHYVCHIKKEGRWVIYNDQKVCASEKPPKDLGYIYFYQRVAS
Outline: as §1

[6] = target: USP54 (UniProt Q70EL1)
Sequence of USP54 (Q70EL1 whole entry): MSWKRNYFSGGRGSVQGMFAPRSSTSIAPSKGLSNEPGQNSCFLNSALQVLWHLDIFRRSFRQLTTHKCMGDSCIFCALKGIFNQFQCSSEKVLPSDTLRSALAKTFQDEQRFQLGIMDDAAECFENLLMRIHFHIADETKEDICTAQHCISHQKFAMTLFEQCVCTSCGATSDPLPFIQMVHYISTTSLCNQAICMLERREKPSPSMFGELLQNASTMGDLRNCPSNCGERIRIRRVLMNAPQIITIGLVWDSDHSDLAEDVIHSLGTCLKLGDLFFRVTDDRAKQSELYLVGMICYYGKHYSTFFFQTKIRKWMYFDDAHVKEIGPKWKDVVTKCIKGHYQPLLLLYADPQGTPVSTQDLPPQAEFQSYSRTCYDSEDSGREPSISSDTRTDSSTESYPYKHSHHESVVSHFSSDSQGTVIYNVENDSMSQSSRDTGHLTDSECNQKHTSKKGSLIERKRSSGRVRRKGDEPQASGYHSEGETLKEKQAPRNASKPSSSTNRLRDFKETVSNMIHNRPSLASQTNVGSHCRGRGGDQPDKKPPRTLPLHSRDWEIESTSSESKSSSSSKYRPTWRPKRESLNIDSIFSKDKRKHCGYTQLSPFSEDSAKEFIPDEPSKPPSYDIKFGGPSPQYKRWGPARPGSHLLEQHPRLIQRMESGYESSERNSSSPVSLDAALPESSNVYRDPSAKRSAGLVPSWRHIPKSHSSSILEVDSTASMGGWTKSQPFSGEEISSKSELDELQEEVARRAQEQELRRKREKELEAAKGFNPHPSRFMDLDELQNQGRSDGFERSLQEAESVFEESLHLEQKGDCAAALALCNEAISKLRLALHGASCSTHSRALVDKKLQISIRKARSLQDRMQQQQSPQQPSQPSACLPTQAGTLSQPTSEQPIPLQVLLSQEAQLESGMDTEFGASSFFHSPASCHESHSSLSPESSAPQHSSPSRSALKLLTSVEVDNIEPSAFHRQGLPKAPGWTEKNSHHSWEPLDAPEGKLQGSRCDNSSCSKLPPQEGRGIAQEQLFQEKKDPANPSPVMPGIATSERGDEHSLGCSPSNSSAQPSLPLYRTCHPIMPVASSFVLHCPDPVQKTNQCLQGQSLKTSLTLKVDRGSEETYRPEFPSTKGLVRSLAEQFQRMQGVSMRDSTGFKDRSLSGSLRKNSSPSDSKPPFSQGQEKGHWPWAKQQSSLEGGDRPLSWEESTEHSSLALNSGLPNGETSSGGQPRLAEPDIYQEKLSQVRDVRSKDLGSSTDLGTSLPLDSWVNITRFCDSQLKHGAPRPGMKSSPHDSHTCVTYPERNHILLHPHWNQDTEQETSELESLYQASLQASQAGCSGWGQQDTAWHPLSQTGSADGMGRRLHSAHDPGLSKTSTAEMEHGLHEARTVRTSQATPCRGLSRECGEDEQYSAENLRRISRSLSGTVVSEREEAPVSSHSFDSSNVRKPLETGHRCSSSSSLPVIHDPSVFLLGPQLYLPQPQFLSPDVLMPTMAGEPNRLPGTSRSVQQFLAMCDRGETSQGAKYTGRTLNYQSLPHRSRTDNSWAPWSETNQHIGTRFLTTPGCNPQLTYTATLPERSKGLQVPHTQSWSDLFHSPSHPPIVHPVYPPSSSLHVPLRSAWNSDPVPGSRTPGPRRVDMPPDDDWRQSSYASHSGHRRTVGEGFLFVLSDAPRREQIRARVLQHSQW
Outline: as §1

[7] = target: USP7 (UniProt Q93009)
Sequence of USP7 (Q93009 whole entry, looked up): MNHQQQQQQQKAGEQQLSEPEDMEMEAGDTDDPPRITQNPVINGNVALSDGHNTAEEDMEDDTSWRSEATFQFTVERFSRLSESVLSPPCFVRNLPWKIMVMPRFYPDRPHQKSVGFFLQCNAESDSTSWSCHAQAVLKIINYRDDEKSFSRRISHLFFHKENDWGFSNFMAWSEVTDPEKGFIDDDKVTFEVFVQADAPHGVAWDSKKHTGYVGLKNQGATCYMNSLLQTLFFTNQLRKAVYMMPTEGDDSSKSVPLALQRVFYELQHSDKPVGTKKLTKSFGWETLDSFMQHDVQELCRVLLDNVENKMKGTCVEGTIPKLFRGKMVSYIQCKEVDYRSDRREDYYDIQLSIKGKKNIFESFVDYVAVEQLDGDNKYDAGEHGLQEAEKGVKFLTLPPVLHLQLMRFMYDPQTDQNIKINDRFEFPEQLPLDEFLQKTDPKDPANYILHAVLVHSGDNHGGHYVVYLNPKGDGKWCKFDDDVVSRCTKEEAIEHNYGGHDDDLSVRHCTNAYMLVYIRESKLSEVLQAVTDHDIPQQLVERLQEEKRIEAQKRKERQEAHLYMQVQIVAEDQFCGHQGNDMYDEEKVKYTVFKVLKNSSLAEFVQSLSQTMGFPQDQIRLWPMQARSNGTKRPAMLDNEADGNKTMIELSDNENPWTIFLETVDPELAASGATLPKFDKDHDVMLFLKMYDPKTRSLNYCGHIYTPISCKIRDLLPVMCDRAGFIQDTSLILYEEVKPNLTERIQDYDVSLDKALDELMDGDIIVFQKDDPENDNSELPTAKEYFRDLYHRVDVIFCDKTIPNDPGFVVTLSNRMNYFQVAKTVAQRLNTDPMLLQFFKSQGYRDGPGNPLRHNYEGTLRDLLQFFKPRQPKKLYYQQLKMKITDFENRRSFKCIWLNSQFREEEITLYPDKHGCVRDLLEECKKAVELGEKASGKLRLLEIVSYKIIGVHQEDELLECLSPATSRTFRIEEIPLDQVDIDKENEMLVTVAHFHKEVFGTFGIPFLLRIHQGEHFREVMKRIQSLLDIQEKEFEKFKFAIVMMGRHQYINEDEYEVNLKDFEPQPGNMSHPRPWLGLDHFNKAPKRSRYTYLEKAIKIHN
Outline: as §1

[8] = target: T5, USP8 (UniProt P40818)
T5 sequence (whole entry): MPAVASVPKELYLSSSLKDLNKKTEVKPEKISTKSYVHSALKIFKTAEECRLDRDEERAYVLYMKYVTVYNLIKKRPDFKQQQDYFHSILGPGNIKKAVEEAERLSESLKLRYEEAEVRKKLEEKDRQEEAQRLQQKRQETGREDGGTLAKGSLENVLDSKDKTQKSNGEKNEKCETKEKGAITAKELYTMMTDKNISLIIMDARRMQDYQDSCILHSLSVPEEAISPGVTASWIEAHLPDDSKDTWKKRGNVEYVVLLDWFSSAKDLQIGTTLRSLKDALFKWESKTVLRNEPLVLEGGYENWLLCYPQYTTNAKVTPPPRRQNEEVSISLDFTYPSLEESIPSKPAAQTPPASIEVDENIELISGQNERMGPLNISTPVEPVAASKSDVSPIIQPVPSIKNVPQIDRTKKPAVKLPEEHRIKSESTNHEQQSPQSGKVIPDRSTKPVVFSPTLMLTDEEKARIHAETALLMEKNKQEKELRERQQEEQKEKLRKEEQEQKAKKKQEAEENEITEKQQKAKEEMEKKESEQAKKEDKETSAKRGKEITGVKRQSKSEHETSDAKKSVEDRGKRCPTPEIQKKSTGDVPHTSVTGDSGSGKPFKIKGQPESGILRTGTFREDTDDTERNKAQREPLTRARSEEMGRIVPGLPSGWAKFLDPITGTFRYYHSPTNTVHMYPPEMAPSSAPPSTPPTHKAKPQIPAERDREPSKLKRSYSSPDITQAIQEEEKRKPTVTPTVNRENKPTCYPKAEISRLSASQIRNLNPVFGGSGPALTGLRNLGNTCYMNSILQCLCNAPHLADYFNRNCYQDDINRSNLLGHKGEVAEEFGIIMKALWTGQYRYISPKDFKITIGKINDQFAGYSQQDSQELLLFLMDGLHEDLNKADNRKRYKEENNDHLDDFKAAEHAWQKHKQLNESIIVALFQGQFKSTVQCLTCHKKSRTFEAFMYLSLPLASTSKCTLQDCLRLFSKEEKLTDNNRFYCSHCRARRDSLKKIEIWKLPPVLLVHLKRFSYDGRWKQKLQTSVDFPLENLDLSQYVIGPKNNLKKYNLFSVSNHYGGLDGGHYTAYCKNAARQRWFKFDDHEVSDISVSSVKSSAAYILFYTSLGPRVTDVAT
Outline: as §1

Measured: log2 ratio of Biotin-Ahx-Ub-VS probe labelling

O=C(CCl)Nc1ccc(F)cc1Cl
inactive: [1] 0.367 | [2] -0.157 | [4] -0.144 | [5] -0.28 | [6] 0.679 | [7] -0.395 | [8] -0.165
active: [3] -1.41
